This is a sample that favours compounds with a hit; in the whole collection about 3.6% have one here.
MmCpn inh: inhibitors of Methanococcus maripaludis chaperonin TRiC (MmCpn); purified Mm-Cpn ATPase, ADP Transcreener TR-FRET; Potency, µM (series often up to 76.9 µM), without a hit: top-dose activity, negative = inhibition, usual class: inhibitors; 330,000 tested, 0.031% active; note: % is set by controls: 0 for no effect and ±100 for the full control effect; nearly all actives have a fitted effect of over 80% in size
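ATPase read-out: TR-FRET ADP immunoassay (anti-ADP Eu cryptate vs ADP-d2), ex 320 nm, em 590/665 nm; signal drops as ADP forms. Enzyme 25 nM, ATP 10 uM, 30 min at 37°C after 10 min compound preincubation.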
TDP43 rescue: TDP-43 toxicity inhibition in yeast; TDP-43 expressing yeast growth rescue, BacTiter-Glo, 24 h; Potency, µM (titrated, usually from 46.1 µM), inactives show at the top dose growth rescue (activation), most hits filed as activators; 410,000 tested, 1.8% active; AID 652104; note: % of control where 0% means no effect; nearly all actives have a fitted effect of over 50% in size
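Cell-based yeast growth screen: TDP-43 expression induced in galactose, inoculum OD600=0.02 after raffinose pregrowth to mid-log. Read-out BacTiter-Glo luminescence at 24 hr, 30 deg C; inhibition of toxicity seen as signal increase.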
aSyn rescue: alpha-synuclein toxicity inhibition in yeast; Yeast expressing alpha-synuclein, growth rescue, BacTiter-Glo, 24 h; Potency, µM (series often up to 46.1 µM), without a hit: at the highest dose growth rescue (activation), actives largely listed as activators; 370,000 tested, 0.14% active; note: % of control where 0% means no effect; nearly all actives have a fitted effect of over 65% in size
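Galactose-induced alpha-syn yeast (OD600=0.02, raffinose-pregrown) + pinned cpd, 24 hr, 30 deg C; growth by BacTiter-Glo luminescence. Growth restoration scores as activation.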
ClpP mod: qHTS Assay for Activators of ClpP. purified B. subtilis ClpP, FRET peptide cleavage, 20 min. 340,000 tested, 1.9% active. ATP-dependent Clp protease proteolytic subunit (Bacillus subtilis (strain 168)), P80244. Potency, µM (doses to about 57.5 µM), without a hit: at the highest dose activity change, negative = active; active = well fitted falling curve with a large enough effect; inconclusive = small, poorly fitted or top-dose-only effect; inactive = no such curve, though single readings can be large or run the other way; note: the source files actives as falling curves though it sought activators and does not explain the sign; nearly all actives have a fitted effect of over 65% in size
Target sequence (P80244 whole entry, looked up): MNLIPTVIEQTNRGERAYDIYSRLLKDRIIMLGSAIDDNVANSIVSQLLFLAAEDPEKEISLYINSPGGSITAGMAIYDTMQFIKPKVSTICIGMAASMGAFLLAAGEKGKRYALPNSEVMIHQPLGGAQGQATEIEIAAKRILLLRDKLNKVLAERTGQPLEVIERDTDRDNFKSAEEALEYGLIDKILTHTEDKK
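Buffer: 100 mM Tris/HCl pH8, 100 mM KCl, 0.05% low protease BSA, 2.5% glycerol, 0.01% Tween-20. ClpP 10 microg/mL final; 20 min RT; delta FRET normalized to ADEP and DMSO controls.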
Abeta yeast res: compounds reversing amyloid beta toxicity in yeast. yeast expressing A-beta42, growth rescue, OD600, 48 h; response scale: 0% DMSO, 100% iron-clioquinol control. Potency, µM (highest dose often 46.1 µM), hits mostly activators. 410,000 tested, 0.063% active. AID 1347071; note: nearly all actives have a fitted effect of over 55% in size
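Yeast A-beta toxicity model in growth medium with pinned compounds, 48 h at 30 C; growth read as absorbance at 600 nm. Normalized to FeCl3/clioquinol equimolar mix (positive) and DMSO (negative).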
FUS suppressor: rescues growth of FUS-expressing yeast. Potency, µM (top dose mostly 76.6 µM), most hits filed as activators. 390,000 tested, 0.24% active. S. cerevisiae FUS-expressing, growth rescue, OD600, 24 h;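 note: plate controls were DMSO vehicle for no effect and reference control for full effect; nearly all actives have a fitted effect of over 55% in size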
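Galactose (2%) drives FUS expression in yeast precultured in raffinose; seeding density OD 0.005. Test compounds incubated 24hr at 30C and 99% humidity before absorbance at 600 nm was measured.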
Numbers without * were called inactive; [ ] = another dose, or the depositor's remark. Unless noted, calls come from the whole dose curve; as a rule, active = well fitted curve in the direction sought with a large enough effect; inconclusive = small, poorly fitted or top-dose-only effect, or another doubt; inactive = no such curve, though single readings can be large; an effect the other way counts as inactive or inconclusive. Potency is the fitted concentration of half-maximal effect.

For COc1ccc(-c2nc3c4ccccc4ccn3c2Cc2ccc(C)cc2)cc1OC the results were TDP43 rescue 10µM*, aSyn rescue 22%, ClpP mod 5%, Abeta yeast res inactive and FUS suppressor inactive.
For Cc1csc2nc(COc3ccc(NC(=O)COc4ccc(F)cc4)cc3)cc(=O)n12 the results were TDP43 rescue 12%, ClpP mod 13%, Abeta yeast res inactive and FUS suppressor inactive.
Screening O=S(=O)(c1ccccc1)N1CCN(C(=S)Nc2ccc(F)cc2)CC1 returned MmCpn inh 1%, TDP43 rescue 21%, aSyn rescue 11%, ClpP mod 20µM*, Abeta yeast res inactive and FUS suppressor inactive.
Screening Cc1ccccc1CS(=O)(=O)Cc1ccc(C(=O)Nc2cccc(C)c2C)o1 returned FUS suppressor inactive.
`Cc1cccc(NC(=O)CSc2nnnn2-c2cccnc2)c1` gave MmCpn inh -2%, TDP43 rescue -22%, aSyn rescue 1%, ClpP mod 1%, Abeta yeast res inactive and FUS suppressor inactive.
For Cc1cccc(-n2cc(-c3ccccc3)c3c(N4CCC(C)CC4)ncnc32)c1 the results were TDP43 rescue inconclusive, ClpP mod 28µM*, Abeta yeast res inactive and FUS suppressor inactive.
`CCCC1Nc2ccc(C(=O)O)cc2C2C=CCC12` (stereo not drawn) gave MmCpn inh -5%, TDP43 rescue inconclusive, aSyn rescue 0%, ClpP mod -12%, Abeta yeast res inconclusive and FUS suppressor inactive.
O=C(c1ccoc1)N1CCN(c2cc(-c3ccccc3)nc3cc(-c4ccccc4)nn23)CC1 was read as TDP43 rescue 18µM*, aSyn rescue -1%, ClpP mod 4%, Abeta yeast res inactive and FUS suppressor inactive.
Screening CCCCc1c(O)c2ccccc2n(CCCC)c1=O returned MmCpn inh 1%, TDP43 rescue 21%, aSyn rescue -13%, ClpP mod 0%, Abeta yeast res inactive and FUS suppressor inactive.
For CSc1nnc2n(C)c3c(c(=O)n12)C1(CCCC1)Cc1ccccc1-3 the results were MmCpn inh 2%, TDP43 rescue 23%, aSyn rescue -2%, ClpP mod 28µM*, Abeta yeast res inactive and FUS suppressor inactive.
O=C(c1c[nH]c2ccc(S(=O)(=O)N3CCC4(CC3)OCCO4)cc2c1=O)N1CCOCC1 was read as MmCpn inh 0%, TDP43 rescue 26%, aSyn rescue 5%, ClpP mod 16µM* and Abeta yeast res inactive.
CCc1ccc(NC2CC(=O)N(CCc3ccc(OC)c(OC)c3)C2=O)cc1 (stereo not drawn) was read as MmCpn inh 0%, TDP43 rescue 18µM*, aSyn rescue -6%, ClpP mod -1%, Abeta yeast res inactive and FUS suppressor inactive.
For COc1ccc(-c2c(C#N)c(N)nc3c2CCc2ccccc2-3)cc1OC the results were MmCpn inh -8%, TDP43 rescue inconclusive, aSyn rescue 12%, ClpP mod 13µM*, Abeta yeast res inactive and FUS suppressor inconclusive.
CC1CCCCN1S(=O)(=O)c1ccc(C(=O)Nc2sc3c(c2C(N)=O)CC(C)(C)NC3(C)C)cc1 (stereo not drawn) was read as TDP43 rescue 14%, aSyn rescue -3%, ClpP mod 48%, Abeta yeast res inactive and FUS suppressor inactive.
CCOC(=O)c1cnc2ccc(OCC)cc2c1N1CCN(c2cccc(Cl)c2)CC1 was read as TDP43 rescue 20µM*, ClpP mod -5%, Abeta yeast res inactive and FUS suppressor inconclusive.
COc1ccc(-c2ccc(NS(=O)(=O)c3cc(C)c(C)cc3C)cc2)nn1 was read as TDP43 rescue 18µM*, ClpP mod -2%, Abeta yeast res inactive and FUS suppressor inconclusive.
Screening CCOC(=O)CC(=O)CSc1nc2ccccc2c(=O)n1CCc1ccccc1 returned TDP43 rescue inconclusive, ClpP mod -2%, Abeta yeast res inactive and FUS suppressor inactive.
O=C(Cn1nc(Cl)nc1Cl)c1ccccc1 was read as MmCpn inh -3%, TDP43 rescue 21%, aSyn rescue 6%, Abeta yeast res inactive and FUS suppressor inactive.
`CCC(=O)Nc1ccc2c(c1)Cc1cc([N+](=O)[O-])ccc1-2` gave TDP43 rescue 0%, aSyn rescue -11%, ClpP mod -19% and Abeta yeast res inactive.
`CC1(C(=O)Nc2cccc3cccnc23)CCN1C(=O)Cc1ccc(Cl)cc1Cl` (stereo not drawn) gave TDP43 rescue 20µM*, aSyn rescue -3%, ClpP mod -5%, Abeta yeast res inactive and FUS suppressor inactive.
COc1cccc2sc(Nc3nnc(-c4ccc(F)cc4)o3)nc12 was read as MmCpn inh 0%, TDP43 rescue 7%, aSyn rescue -18%, ClpP mod 4%, Abeta yeast res inactive and FUS suppressor inactive.
For NC(=O)C1CCN(C(=O)c2ccc(-c3ccccc3Cl)o2)CC1 the results were MmCpn inh 1%, TDP43 rescue -1%, aSyn rescue -1%, ClpP mod 0% and Abeta yeast res inactive.
CCOc1ccc(NC(=O)Cn2c(=O)oc3cc(S(=O)(=O)NC4CCCC4)ccc32)cc1 was read as TDP43 rescue 19%, ClpP mod 0%, Abeta yeast res inactive and FUS suppressor inactive.
For Cc1ccccc1Nc1ncnc2c1c(-c1ccccc1)cn2-c1ccc(F)cc1 the results were TDP43 rescue inconclusive, ClpP mod 4%, Abeta yeast res inactive and FUS suppressor inactive.
Screening CCCCNC(=O)c1onc(CSc2ccccn2)c1C(=O)NCCCC returned TDP43 rescue 14µM*, aSyn rescue 12%, ClpP mod 0%, Abeta yeast res inactive and FUS suppressor inactive.
For CCS(=O)(=O)c1ccc2oc(Nc3ccc(C(C)C)cc3)nc2c1 the results were MmCpn inh 2%, TDP43 rescue 22%, aSyn rescue -46%, ClpP mod 32µM*, Abeta yeast res inactive and FUS suppressor inactive.
Screening CCc1ccccc1NC(=O)CN1CCN(C(=O)C(C)NC(=O)c2ccc(Cl)cc2)CC1 (stereo not drawn) returned MmCpn inh -2%, TDP43 rescue 10%, aSyn rescue 0%, ClpP mod 16µM*, Abeta yeast res inactive and FUS suppressor inactive.
For O=c1[nH]c2ccccc2c(=O)n1Cc1ccccc1 the results were MmCpn inh 1%, TDP43 rescue -8%, aSyn rescue 1%, ClpP mod 35µM*, Abeta yeast res inactive and FUS suppressor inactive.

Screening data from PubChem.
